# Laboratory results published in publication PMC8384837, “Expanding the binding specificity for RNA recognition by a PUF domain”.
# Numbering of substitutions follows the chain as printed.
# Key:
# Experiment in all cases: yeast three-hybrid, YBZ-1, SC-Leu-His + 0.5 mM 3-AT, 4 days
# Settings in all cases: tags: N-Gal4 AD-HA kept; label: inside an RPR1-promoter hybrid RNA with tandem MS2 sites; ssRNA
# PUM1 PUF domain R5-KRG = PUM1 PUF domain R5-KRG (Homo sapiens, UniProt Q14671 828-1176, C1007K;Q1011G)
# In short: (§1)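 A centromeric plasmid in strain YBZ-1 co-expressed Pumilio-1 PUF domain libraries, randomized at the three base-contacting residues of each repeat, with matching RNA elements; the strain carries a LexA–MS2 coat fusion and a HIS3 reporter. After four days on SC-Leu (input) or SC-Leu-His + 0.5 mM 3-AT (selection), the repeat regions were PCR-amplified and Illumina-sequenced. The interaction score is the log change in variant frequency from input to selection, using log2 and a pseudocount of 1 where absent.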
# PUM1 PUF domain R5-GKE = PUM1 PUF domain R5-GKE (Homo sapiens, UniProt Q14671 828-1176, C1007G;R1008K;Q1011E)
# In short: as §1
# PUM1 PUF domain R5-SRR = PUM1 PUF domain R5-SRR (Homo sapiens, UniProt Q14671 828-1176, C1007S;Q1011R)
# In short: as §1
# PUM1 PUF domain R5-SMG = PUM1 PUF domain R5-SMG (Homo sapiens, UniProt Q14671 828-1176, C1007S;R1008M;Q1011G)
# In short: as §1
# PUM1 PUF domain R5-DYF = PUM1 PUF domain R5-DYF (Homo sapiens, UniProt Q14671 828-1176, C1007D;R1008Y;Q1011F)
# In short: as §1
# PUM1 PUF domain R5-AGD = PUM1 PUF domain R5-AGD (Homo sapiens, UniProt Q14671 828-1176, C1007A;R1008G;Q1011D)
# In short: as §1
# PUM1 PUF domain R4-WSY = PUM1 PUF domain R4-WSY (Homo sapiens, UniProt Q14671 828-1176, N971W;H972S;Q975Y)
# In short: as §1
# PUM1 PUF domain R4-DWC = PUM1 PUF domain R4-DWC (Homo sapiens, UniProt Q14671 828-1176, N971D;H972W;Q975C)
# In short: as §1
# PUM1 PUF domain R6-CWS = biological target: T1, PUM1 PUF domain R6-CWS (Homo sapiens, UniProt Q14671 828-1176, N1043C;Y1044W;Q1047S)
# T1 sequence: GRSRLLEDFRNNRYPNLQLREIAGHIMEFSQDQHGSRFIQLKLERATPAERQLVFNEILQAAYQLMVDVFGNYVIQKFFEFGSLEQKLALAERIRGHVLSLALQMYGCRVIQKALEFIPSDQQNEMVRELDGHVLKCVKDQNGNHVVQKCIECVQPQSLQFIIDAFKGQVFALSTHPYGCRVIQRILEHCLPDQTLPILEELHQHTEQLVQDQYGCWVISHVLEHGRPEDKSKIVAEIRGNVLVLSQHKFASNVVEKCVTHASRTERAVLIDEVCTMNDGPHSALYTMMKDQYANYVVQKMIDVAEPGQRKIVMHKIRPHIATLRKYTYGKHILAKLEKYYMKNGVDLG
# In short: as §1
# PUM1 PUF domain R6-RFS = biological target: T2, PUM1 PUF domain R6-RFS (Homo sapiens, UniProt Q14671 828-1176, N1043R;Y1044F;Q1047S)
# T2 sequence: T1 sequence with C216R, W217F
# In short: as §1
# PUM1 PUF domain R8-VRR = PUM1 PUF domain R8-VRR (Homo sapiens, UniProt Q14671 828-1176, N1122V;Y1123R;Q1126R)
# In short: as §1
# PUM1 PUF domain R1-KRR = PUM1 PUF domain R1-KRR (Homo sapiens, UniProt Q14671 828-1176, S863K;Q867R)
# In short: as §1
# PUM1 PUF domain R1-KLV = PUM1 PUF domain R1-KLV (Homo sapiens, UniProt Q14671 828-1176, S863K;R864L;Q867V)
# In short: as §1
# PUM1 PUF domain R7-LFG = PUM1 PUF domain R7-LFG (Homo sapiens, UniProt Q14671 828-1176, S1079L;N1080F;E1083G)
# In short: as §1
sequence,measurement,setting,value
GGCUAGAACUAGUGGAUCCCCCGGCGCCCGGCGGCUCGAGCCCGGGUAAGUGUCAAUAGUCUGCAUGCCGCCGGGCGCCAUGCCUGCAGGUCGACUCUAGAAAACAUG,binding signal,PUM1 PUF domain R5-KRG,3.68 log2 enrichment (interaction score)
same,binding signal,PUM1 PUF domain R5-GKE,1.37 log2 enrichment (interaction score)
same,binding signal,PUM1 PUF domain R5-SRR,4.23 log2 enrichment (interaction score)
GGCUAGAACUAGUGGAUCCCCCGGCGCCCGGCGGCUCGAGCCCGGGUAAGUGUUAAUAGUCUGCAUGCCGCCGGGCGCCAUGCCUGCAGGUCGACUCUAGAAAACAUG,binding signal,PUM1 PUF domain R5-KRG,4.3 log2 enrichment (interaction score)
same,binding signal,PUM1 PUF domain R5-GKE,2.85 log2 enrichment (interaction score)
same,binding signal,PUM1 PUF domain R5-SMG,0.67 log2 enrichment (interaction score)
same,binding signal,PUM1 PUF domain R5-DYF,4.44 log2 enrichment (interaction score)
GGCUAGAACUAGUGGAUCCCCCGGCGCCCGGCGGCUCGAGCCCGGGUAAGUGUAAAUAGUCUGCAUGCCGCCGGGCGCCAUGCCUGCAGGUCGACUCUAGAAAACAUG,binding signal,PUM1 PUF domain R5-AGD,1.82 log2 enrichment (interaction score)
same,binding signal,PUM1 PUF domain R4-WSY,2.29 log2 enrichment (interaction score)
same,binding signal,PUM1 PUF domain R5-KRG,1.97 log2 enrichment (interaction score)
same,binding signal,PUM1 PUF domain R4-DWC,2.81 log2 enrichment (interaction score)
same,binding signal,PUM1 PUF domain R6-CWS,3.77 log2 enrichment (interaction score)
same,binding signal,PUM1 PUF domain R6-RFS,4.37 log2 enrichment (interaction score)
same,binding signal,PUM1 PUF domain R8-VRR,1.71 log2 enrichment (interaction score)
GGCUAGAACUAGUGGAUCCCCCGGCGCCCGGCGGCUCGAGCCCGGGUAAGUGUAAAUUGUCUGCAUGCCGCCGGGCGCCAUGCCUGCAGGUCGACUCUAGAAAACAUG,binding signal,PUM1 PUF domain R1-KRR,5.9 log2 enrichment (interaction score)
same,binding signal,PUM1 PUF domain R1-KLV,4.79 log2 enrichment (interaction score)
GGCUAGAACUAGUGGAUCCCCCGGCGCCCGGCGGCUCGAGCCCGGGUAAGUUUAAAUAGUCUGCAUGCCGCCGGGCGCCAUGCCUGCAGGUCGACUCUAGAAAACAUG,binding signal,PUM1 PUF domain R7-LFG,4.82 log2 enrichment (interaction score)
GGCUAGAACUAGUGGAUCCCCCGGCGCCCGGCGGCUCGAGCCCGGGUAAGUGUGAAUAGUCUGCAUGCCGCCGGGCGCCAUGCCUGCAGGUCGACUCUAGAAAACAUG,binding signal,PUM1 PUF domain R5-AGD,3.87 log2 enrichment (interaction score)
same,binding signal,PUM1 PUF domain R5-GKE,4.81 log2 enrichment (interaction score)
same,binding signal,PUM1 PUF domain R5-SMG,2.11 log2 enrichment (interaction score)
GGCUAGAACUAGUGGAUCCCCCGGCGCCCGGCGGCUCGAGCCCGGGUAAGUGUAAAUCGUCUGCAUGCCGCCGGGCGCCAUGCCUGCAGGUCGACUCUAGAAAACAUG,binding signal,PUM1 PUF domain R1-KRR,5.65 log2 enrichment (interaction score)
same,binding signal,PUM1 PUF domain R1-KLV,3.95 log2 enrichment (interaction score)
